HEK cytotox = HEK 293 cell cytotoxicity. HEK 293 viability, ATP luminescence (CellTiter-Glo), 48-72 h. AID 1345083. 6.6% of 94,000 active. Potency, µM (series often up to 115 µM), for the others: top-dose activity change, negative = cytotoxicity, usual class: inhibitors; also: nearly all actives have a fitted effect of over 60% in size
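Luminescence from cellular ATP, measured with CellTiter-Glo, indicates HEK 293 viability. Cells plated at 250 cells/well are treated with compound for 48 or 72 hr at 37 degree Celsius before reagent addition.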
3T3 cytotox = kills NIH 3T3 cells; NIH 3T3 viability, CellTiter-Glo ATP luminescence, 48-72 h; Potency, µM (highest dose often 96.7 µM), for inactives: at the top dose activity change, negative = cytotoxicity, hits mostly inhibitors; 4.3% of 94,000 active; AID 1345082; also: nearly all actives have a fitted effect of over 55% in size
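First NIH 3T3 cells are plated at 400 cells/well; next compound is pinned in; then plates incubate 48 or 72 hr at 37 °C; finally CellTiter-Glo is added and luminescence read after 10 min.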
NPR1 antag = antagonists of human natriuretic peptide receptor Npr1; HEK293 hNpr1 GloSensor cGMP, ANP-stimulated luminescence; Potency, µM (top dose mostly 46.3 µM), for inactives: top-dose activity change, negative = inhibition, most hits filed as inhibitors; 1.6% of 76,000 active; AID 1347048; calls by dose curve; also: nearly all actives have a fitted effect of over 60% in size
Target sequence (P16066 whole entry, looked up): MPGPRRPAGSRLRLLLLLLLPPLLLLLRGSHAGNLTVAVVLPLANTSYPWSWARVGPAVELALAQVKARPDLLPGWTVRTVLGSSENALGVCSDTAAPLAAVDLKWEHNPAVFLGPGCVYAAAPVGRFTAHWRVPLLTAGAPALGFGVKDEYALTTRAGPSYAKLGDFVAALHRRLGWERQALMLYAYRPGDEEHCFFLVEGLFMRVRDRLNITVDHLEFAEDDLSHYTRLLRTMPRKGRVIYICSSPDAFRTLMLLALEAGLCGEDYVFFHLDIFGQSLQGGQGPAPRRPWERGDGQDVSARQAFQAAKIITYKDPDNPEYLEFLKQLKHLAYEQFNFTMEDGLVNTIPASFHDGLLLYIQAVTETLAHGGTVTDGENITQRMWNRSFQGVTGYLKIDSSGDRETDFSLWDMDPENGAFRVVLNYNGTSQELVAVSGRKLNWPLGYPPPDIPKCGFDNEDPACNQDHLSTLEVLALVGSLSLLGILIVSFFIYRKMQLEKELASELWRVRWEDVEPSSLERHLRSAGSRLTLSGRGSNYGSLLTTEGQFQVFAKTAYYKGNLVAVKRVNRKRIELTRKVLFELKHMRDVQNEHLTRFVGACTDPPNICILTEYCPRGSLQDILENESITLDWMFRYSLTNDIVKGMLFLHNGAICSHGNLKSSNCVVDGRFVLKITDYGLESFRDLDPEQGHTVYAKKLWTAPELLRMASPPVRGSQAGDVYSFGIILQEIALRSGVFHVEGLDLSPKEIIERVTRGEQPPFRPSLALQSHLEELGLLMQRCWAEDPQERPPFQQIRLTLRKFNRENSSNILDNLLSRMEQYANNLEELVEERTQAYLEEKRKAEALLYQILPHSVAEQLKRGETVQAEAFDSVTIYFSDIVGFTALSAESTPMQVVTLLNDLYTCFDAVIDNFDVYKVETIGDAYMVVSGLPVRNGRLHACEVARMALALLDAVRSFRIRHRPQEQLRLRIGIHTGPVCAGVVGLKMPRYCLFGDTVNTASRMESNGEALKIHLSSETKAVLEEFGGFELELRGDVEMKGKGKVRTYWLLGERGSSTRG
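Compound pre-incubated 30 min at room temperature on GloSensor-loaded HEK293 cells stably carrying hNpr1 and the pGS-40F cGMP biosensor. Stimulation uses hNppA at 0.1 nM final; luminescence is taken at baseline and 20 min post-agonist.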
Luciferase inh = blocks purified firefly luciferase enzyme activity; P08659; purified P. pyralis luciferase, luminescence, biochemical; Potency, µM (top dose mostly 115 µM), hits mostly inhibitors; 2.5% of 76,000 active; AID 1347043; also: nearly all actives have a fitted effect of over 65% in size
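Luminescence read by CCD imaging after purified firefly luciferase (10nM final) was added to substrate buffer holding 10uM D-luciferin and 10uM ATP, pH 7.5, pre-dosed with compound.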
* = called active by the depositor; i = inactive; u = inconclusive; x = not tested or not shown; [ ] = dose if it differs, or a comment. Shown are actives, neighbours in structure and some others; about 11% of the full set was active somewhere. Unless noted, calls follow the shape of the dose curve; as a rule, active = well fitted curve in the direction sought with a large enough effect; inconclusive = small, poorly fitted or top-dose-only effect, or another doubt; inactive = no such curve, though single readings can be large; an effect the other way counts as inactive or inconclusive. % is scaled to controls: 0 for no effect and ±100 for the full control effect; potency is read from the fitted curve at half-maximal effect.

SMILES | HEK cytotox | 3T3 cytotox | NPR1 antag | Luciferase inh
Cc1ccc(NC(=O)N2Cc3[nH]cnc3C[C@H]2c2nc(-c3ccc(Cl)cc3)no2)cc1 | 71µM* | u | u | 40µM*
Cn1nc(-c2cccc(F)c2)c(N2CCCCC2)c1NC(=O)Nc1ccccc1 | u | 28µM* | x | x
NCc1ccc(-c2cccnc2)cc1 | -3%[172 µM] | -4%[138 µM] | x | x
COc1ncccc1-c1ncc2c(n1)OCCN(Cc1ccccc1)C2=O | -35%[172 µM] | u | -12%[70.6 µM] | i
O=C(c1ccc(Cn2ccnc2)o1)N1CC[C@@H]2CN(Cc3ccccc3)[C@@H]2C1 | 3% | -1% | x | x
CCOC(=O)C1CCCN(C(=O)C2CCc3nnc(C4CCN(C(C)=O)CC4)n32)C1 (configuration not stated) | -5%[172 µM] | -11%[138 µM] | x | x
O=C(C1COc2ccccc2C1)N1CCC(n2c(=O)[nH]c3ccccc32)CC1 (configuration not stated) | 22µM* | u | u | i
COCCNC(=O)c1nc2nc(-c3ccccc3)c(Cl)cc2n1C | u | u | -1%[70.6 µM] | i
CN(C)c1ccc(C(=O)NC2CC(c3nnc(CO)n3C3CC3)C2)cn1 (configuration not stated) | 3% | 1% | -1% | i
O=C(NCC1Cn2cccc2C(=O)N1Cc1cccnc1)c1n[nH]c(=O)c2ccccc12 (configuration not stated) | -3% | 40µM* | -2% | i
C#CCNC(=O)C1CCN(c2nccc(Nc3ccc(C)cc3)n2)CC1 | 50µM* | u | x | x
O=C(Cc1ccc2c(c1)OCO2)N(Cc1ccncc1)Cc1cccc(OCCc2ccc(F)cc2)c1 | 40µM* | 35µM* | u | i
COc1ccc(CNC(=O)C2(c3ccc(OC)cc3)CCOCC2)cc1 | -14% | -33% | x | x
O=C(CCC1CCCC1)N1CCCC(c2noc(COc3ccccc3F)n2)C1 (configuration not stated) | u | u | u | i
O=C(c1ccccc1OCC1CCCN(C2CCCCC2)C1)N1CCCC1 (configuration not stated) | u | -13% | -4% | i
COc1ccc(CNC(=O)C2CN(C)C(=O)N2)cc1 (configuration not stated) | i | 4%[138 µM] | x | x
Cc1ccc(CNC(=O)C2(CCO)CC23CCOCC3)o1 (configuration not stated) | i | -1% | -3% | i
COc1ccc(CN2CCCC(c3cc(=O)[nH]c(C)n3)C2)c(OC)c1C (configuration not stated) | 45µM* | u | 5% | i
CCCNC(=O)N1CCC(Oc2ccccc2-c2nc(-c3ccncc3)no2)C1 (configuration not stated) | -21% | u | 5% | i
COc1cc(F)ccc1-c1cnc2n[nH]c(-c3sccc3C)c2n1 | 45µM* | u | -10%[70.6 µM] | i
O=C1[C@@H]2C[C@@H](CN2C2CCCC2)Oc2ccccc2N1Cc1ccccc1 | 100µM* | u | -29%[70.6 µM] | i
O=C(C1CCCN1C(=O)C1CCCC1)N1CCC(c2nc3ccncc3[nH]2)C1 (configuration not stated) | 2% | -19% | x | x
NC(=O)C1CCCN(Cc2ccc(-c3cnc4c(OCc5ccccc5)nccn34)cc2)C1 (configuration not stated) | 45µM* | 40µM* | -17% | 45µM*
COc1ccc(Nc2ccnc(N3CCC(N[S+](=O)([O-])c4cccs4)CC3)n2)cc1 | 25µM* | 35µM* | x | x
c1cncc(Cc2noc(C3CN(Cc4ccsc4)C3)n2)c1 | u | 25µM* | -6% | i
SMILES | HEK cytotox | 3T3 cytotox | NPR1 antag | Luciferase inh
COc1ccccc1C(=O)N1CCc2c(c(-c3nncn3Cc3ccccc3)nn2C)C1 | -21% | -28% | x | x
CCOC(=O)[C@@H]1[C@H]2c3ccccc3N(CCOC)C(=O)[C@H]2N(C(=O)c2ccccc2)[C@@H]1c1ccccc1 | 35µM* | u | x | x
O=C(Nc1ccc(F)cc1F)N1C[C@@H](F)[C@@H](OCc2nc3ccccc3[nH]2)C1 | 0%[172 µM] | -3%[138 µM] | -2%[70.6 µM] | i
C[C@@H]1CN(Cc2nc3c(n2Cc2ccccc2)C(=O)N(CCOc2ccccc2)CCN3)C[C@H](C)O1 | u | -15% | 5% | i
Cn1ccc2c(C(=O)NCC3CCC(=O)N3)nc(-c3ccccc3C#N)cc21 (configuration not stated) | u | 25µM* | -1%[70.6 µM] | i
CC(=O)N1CCC(N2C[C@@H]3C[C@H]2C(=O)N(Cc2ccc(OC(F)(F)F)cc2)c2ccccc2O3)CC1 | u | u | -1% | i
CCCc1cc(N2CCC(NCc3cc(F)c(F)c(F)c3)CC2)nc(C)n1 | 50µM* | u | 8% | i
O=S(=O)(c1ccc(Cl)cc1)c1nnn2c1nc(NCc1ccc(F)cc1)c1ccccc12 | u | 32µM* | x | x
CC(=O)Nc1ccccc1-c1c(C)nn2c1N(C(=O)Cc1ccc(Cl)cc1)CCC2 | -5%[172 µM] | u | -2%[70.6 µM] | i
COc1cccc(-c2ccc(CN3CCCC(NC(C)=O)C3)cc2)c1 (configuration not stated) | u | -41% | x | x
O=C(c1ccccc1)N1CCC(n2cc(-c3nc(-c4ccccc4)no3)nn2)C1 (configuration not stated) | u | u | 13µM* | u
NC(=O)[C@@H]1C[C@H](Oc2ccccc2)CN1C(=O)Cc1ccccc1 | -1% | 3% | x | x
COCC(=O)N1CCN(CCn2nc3n(c2=O)CCCC3)CC1 | 0%[172 µM] | -19%[138 µM] | x | x
CCc1cccc2c(C(CC(=O)NCc3ccco3)c3ccc(OC)c(OC)c3)c[nH]c12 (configuration not stated) | u | u | -16% | i
Cc1cc2c(-c3cccc(O)c3)nc(-c3c(C)noc3C)cc2[nH]1 | 45µM* | 35µM* | -22%[70.6 µM] | i
O=C(c1ccc2c(c1)OCO2)N1CCCC2(C1)Nc1cccnc1NC2=NC1CCCC1 (configuration not stated) | -26% | -13% | -1% | i
CC(C)c1noc(C2CCCN(Cc3cn(C(C)C)c4ccccc34)CCC(=O)NCC2)n1 (configuration not stated) | 40µM* | u | -7% | i
CS(=O)(=O)c1ccc(-c2cnc([C@@H]3COCCN3Cc3ccc(Cl)cc3)[nH]2)cc1 | 79µM* | u | -15%[70.6 µM] | i
Cc1nc2cc(N3CCCC(C(=O)NCc4ccc(N(C)C)cc4)C3)cnc2nc1C (configuration not stated) | -12% | -5% | 0% | i
Cc1noc(C)c1Cc1ccc(C(=O)N2CCC(OCCOc3ccccc3)CC2)o1 | 40µM* | u | x | x
COc1ncccc1CN1CCCn2nc(C)c(-c3ccccc3C(C)C)c21 | 50µM* | 45µM* | -24%[70.6 µM] | i
COc1cccc(-c2ccc(C(=O)N3CCC(NC(=O)c4ccc(C(F)(F)F)cc4)CC3)cc2)c1 | u | -11% | x | x
